Test results from PubChem BioAssay.
Activity calls are given as the source filed them.

Assay: S. pombe growth modifiers, basal conditions – strain 972, OD600, 24 h, no modulator, primary screen (AID 1090);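 note: basal condition with compound alone and no growth modifier present; test concentration not given here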
Conditions: S. pombe 972 growth, higher = more signal, called active from +8 up or from −8 down
For `CC(C)=NO[C@H](C)c1cn([C@H](CO)Cc2ccccc2)nn1`, the z-score was -0.594 (inactive).
For `CCOC(=O)[C@H](CC(C)C)NC(=O)CCC1CC(OC(=O)NCc2cccc3ccccc23)CC2(CCCC(COC(=O)NCCOc3ccccc3)O2)O1` (stereo partly specified), the z-score was 0.269 (inactive).
With `O=C1C[C@@H](O)[C@@H](O)[C@@H]2[C@@H]3C(=O)N(C[C@@H]4CCCO4)C(=O)[C@@H]3CC[C@@H]12` the z-score was -0.519 (inactive).
With `CCOC(=O)[C@H](CC(C)C)NC(=O)CCC1CC(OC(=O)NCc2cccc3ccccc23)CC2(CCCC(COC(=O)NCCc3ccc(Cl)cc3)O2)O1` (stereo partly specified) the z-score was -0.858 (inactive).
In the case of `CO[C@H]1COC(=O)CC=C[C@@H](C)[C@H](NS(=O)(=O)c2ccc(C)cc2)COC(=O)CCC[C@@H]1C`, the z-score is reported as 0.14 (inactive).
For `CO[C@H]1COC(=O)[C@H](C)NC(=O)CC=C[C@@H](C)[C@H](OC)COC(=O)[C@@H](OCc2ccccc2)C=C[C@@H]1C`, the z-score was -0.123 (inactive).
For `CCCNC(=O)OC[C@H]1O[C@H](CCON=C(C)CCN2CCCc3nc(C)c(C)cc32)C=C[C@@H]1Oc1ccc(OC)cc1`, the z-score was -0.604 (inactive).
In the case of `C#CCCCON=C1C[C@@H](O)[C@@H](O)[C@@H]2[C@@H]3C(=O)N(CC)C(=O)[C@@H]3CC[C@@H]12`, the z-score is reported as 0.267 (inactive).
With `COC(=O)[C@H](C)NC(=O)CCC1CC(OC(=O)NCc2ccc3c(c2)OCO3)CC2(CCCC(COC(=O)NCC3CCCCC3)O2)O1` (stereo partly specified) the z-score was 0.803 (inactive).
In the case of `CO[C@H]1COC(=O)CC=C[C@@H](C)[C@H](OC)COC(=O)[C@@H]2CCCN2C(=O)CC=C[C@@H]1C`, the z-score is reported as -0.0931 (inactive).
With `CON=C[C@@H](NS(=O)(=O)c1ccc(C)cc1)[C@H](C)C=CCC(=O)OC` the z-score was 0.435 (inactive).
With `COc1cccc([C@H]2Oc3ccc(OC)cc3C(=NO[C@H](C)c3cn([C@H](CO)Cc4ccccc4)nn3)[C@@H]2O)c1` the z-score was 0.226 (inactive).
For `COc1ccc(COC(=O)NN=C2C[C@@H](O)[C@@H](O)[C@@H]3[C@@H]4C(=O)N(c5cccc(Oc6ccccc6)c5)C(=O)[C@@H]4CC[C@@H]23)cc1`, the z-score was 0.897 (inactive).
With `CO[C@@H]1COC(=O)CC=C[C@H](C)[C@H](OC)COC(=O)[C@H](C)NC(=O)CC=C[C@H]1C` the z-score was -0.245 (inactive).
For `O=C1C[C@@H](O)[C@@H](O)[C@@H]2[C@@H]3C(=O)N(C[C@@H]4CCCO4)C(=O)[C@@H]3CC[C@H]12`, the z-score was -0.563 (inactive).
In the case of `COC(=O)[C@@H]1CC[C@@H](C)[C@H](c2ccc(Br)cc2)N1`, the z-score is reported as -0.179 (inactive).
In the case of `COC(=O)[C@@H]1CC[C@H](C)[C@@H](c2ccc(C)cc2)N1C(=O)c1ccc(C=NO[C@H](C)c2cn([C@@H]3COC[C@H]3O)nn2)cc1`, the z-score is reported as -0.0358 (inactive).
For `Cn1c(=O)n2n(c1=O)[C@H]1[C@H](O)[C@@H]3O[C@@H]3C(=NOCc3ccccc3)[C@H]1CC2`, the z-score was -0.41 (inactive).
For `CCOC(=O)NN=C1C[C@@H](O)[C@@H](O)[C@@H]2[C@@H]3C(=O)N(c4cccc(Oc5ccccc5)c4)C(=O)[C@@H]3CC[C@@H]12`, the z-score was 0.385 (inactive).
With `COC(=O)[C@H](C)NC(=O)CCC1CC(OC(=O)NCc2cccc3ccccc23)CC2(CCCC(COC(=O)NCC(c3ccccc3)c3ccccc3)O2)O1` (stereo partly specified) the z-score was 0.104 (inactive).
For `Cc1ccc(S(=O)(=O)n2c3ccccc3c3nnc(C(=O)c4ccccc4)nc32)cc1`, the z-score was -0.683 (inactive).
For `COC(=O)C=CCCc1coc(C=CCNC(=O)OC)n1`, the z-score was 0.255 (inactive).
In the case of `CON=C1[C@H]2CCn3c(=O)n(-c4ccccc4)c(=O)n3[C@H]2[C@H](O)[C@@H]2O[C@H]12`, the z-score is reported as -1.81 (inactive).
With `CC(C)=CCCC(C)=CCON=C1C[C@@H](O)[C@@H](O)[C@@H]2[C@@H]3C(=O)N(C4CCCCC4)C(=O)[C@@H]3CC[C@@H]12` the z-score was -2.8 (inactive).
For `O=C1[C@H]2[C@H]3[C@H](O)[C@H](O)CC(=NOC[C@@H](O)COCc4ccco4)[C@H]3CC[C@H]2C(=O)N1C[C@@H]1CCCO1`, the z-score was 0.236 (inactive).
With `O=C(NN=C1C[C@@H](O)[C@@H](O)[C@@H]2[C@@H]3C(=O)N(C[C@@H]4CCCO4)C(=O)[C@@H]3CC[C@@H]12)OCc1ccccc1` the z-score was -0.199 (inactive).
With `COc1ccc(C#C[C@@H]2C=C[C@H](OC(C)=O)[C@@H](COC(C)=O)O2)cc1` the z-score was -2.35 (inactive).
With `CC(C)CON=C1C[C@@H](O)[C@@H](O)[C@@H]2[C@@H]3C(=O)N(c4cccc(Oc5ccccc5)c4)C(=O)[C@@H]3CC[C@@H]12` the z-score was 0.174 (inactive).
With `CCOC(=O)[C@H](CC(C)C)NC(=O)CCC1CC(OC(=O)NCc2cccc3ccccc23)CC2(CCCC(COC(=O)NCc3cccc(C(F)(F)F)c3)O2)O1` (stereo partly specified) the z-score was 0.171 (inactive).
With `C#CCCCON=C1C[C@@H](O)[C@@H](O)[C@@H]2[C@@H]3C(=O)N(Cc4ccccc4)C(=O)[C@@H]3CC[C@@H]12` the z-score was -0.351 (inactive).
For `COc1ccc(O[C@H]2C=C[C@@H](c3ccccc3)O[C@@H]2CON=CC[C@@H]2C=C[C@H](OC(C)=O)[C@@H](COC(C)=O)O2)cc1`, the z-score was 0.722 (inactive).
With `CC(C)(C)N1C(=O)[C@H]2[C@H]3[C@H](O)[C@H](O)CC(=O)[C@H]3CC[C@H]2C1=O` the z-score was -0.109 (inactive).
For `Cc1cc2c(nc1C)CCCCN2CC(C)ON=C[C@@H](C)[C@H](OCc1ccccc1)C(C)C` (stereo partly specified), the z-score was -14.4 (active).
For `C#CCCCON=C1C[C@@H](O)[C@@H](O)[C@@H]2[C@@H]3C(=O)N(CCC(=O)OCC)C(=O)[C@@H]3CC[C@H]12`, the z-score was -1.32 (inactive).
With `CCOC(=O)[C@H](CC(C)C)NC(=O)CCC1CC(OC(=O)NCc2cccc3ccccc23)CC2(CCCC(COC(=O)NCCOC)O2)O1` (stereo partly specified) the z-score was -0.837 (inactive).
For `COc1ccc(COC(=O)NN=C2C[C@@H](O)[C@@H](O)[C@@H]3[C@@H]4C(=O)N(c5ccc(F)cc5F)C(=O)[C@@H]4CC[C@H]23)cc1`, the z-score was -4.12 (inactive).
